The source of these data is PubChem BioAssay AID624122 (National Center for Advancing Translational Sciences (NCATS), 2012).

Calls of active or inactive are those of the source.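 Rule for the calls: active = a dissociation constant for apoferritin binding could be measured by titration calorimetry; inconclusive = binding seen but dissociation constant not obtainable; inactive = no binding seen.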

Ferritin light chain (Equus caballus), sequence (P02791 2-175 limits assumed): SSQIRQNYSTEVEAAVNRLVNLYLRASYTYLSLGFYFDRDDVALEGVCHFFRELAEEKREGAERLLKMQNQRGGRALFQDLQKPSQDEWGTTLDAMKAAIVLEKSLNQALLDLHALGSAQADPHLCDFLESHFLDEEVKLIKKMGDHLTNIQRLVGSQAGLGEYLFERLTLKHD

This test deals with Ferritin light chain (Equus caballus) (UniProt P02791). As to the kind of experiment: Isothermal Titration Calorimetry Based Assay for Measurement of Binding Affinity to Apoferritin. The settings on record: horse apoferritin. From the text:
Anesthetic development has remained a largely empirical process. There are growing concerns about the cognitive effects of known general anesthetics and acceleration of the onset of neurodegenerative disease. The compounds' toxicity and multiple specific binding targets in the mammalian brain [4] has made them less attractive as drug leads. This isothermal titration calorimetry (ITC) assay is used to provide Kd binding affinity measurements for apoferritin, which is used here as a surrogate system to identify compounds with potential anesthetic properties. References: [1] S.L. Bianchi, T. Tran, C. Liu, S. Lin, Y. Li, J.M. Keller, R.G. Eckenhoff, and M.F. Eckenhoff, Brain and behavior changes in 12-month-old Tg2576 and nontransgenic mice exposed to anesthetics. Neurobiol Aging 29 (2008) 1002-10. Z. Xie, Y. Dong, U. Maeda, R.D. Moir, W. Xia, D.J. Culley, G. Crosby, and R.E. Tanzi, The inhalation anesthetic isoflurane induces a vicious cycle of apoptosis and amyloid beta-protein accumulation. J Neurosci 27 (2007) 1247-54. […]
In order to further triage primary hits identified from qHTS screen (AID 485281), ITC was utilized to evaluate direct binding signatures between filtered compounds and apoferritin and provide a complete thermodynamic characterization of selected compounds. […] Concentrations were then determined using absorption spectroscopy based on standards prepared in organic solvents. […]
As to `COc1ccc(-c2ccc(=O)n(CC(=O)NCc3ccco3)n2)cc1`, the Kd (usually the free concentration of one partner at which half of the binding sites on the other are occupied at equilibrium, for simple one-to-one binding) is 4.2 µM (active).

For the compound `Cc1ccc(-c2ccc(=O)n(CC(=O)NCCc3ccccc3)n2)cc1`, the Kd was 8.2 µM (active).
